High-throughput results from PubChem BioAssay.
SENP8 block-1 = blocks the human protease SENP8; purified SENP8, Z-RLRGG-aminoluciferin cleavage, luminescence; inhibition, % at 10 µM; 330,000 tested, 1.2% active; AID 2540; in the data active = inhibition above about 50%
SENP6 block = blocks the human protease SENP6. 330,000 tested, 1.8% active. Recombinant SENP6 catalytic domain, aminoluciferin luminescence. inhibition, % at 10 µM. Q9GZR1;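 active = inhibition above about 50% at the single tested dose, limit read from the data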;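 note: plate controls were DMSO wells with enzyme for no effect and DMSO wells lacking enzyme for full effect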
Target sequence (Q9GZR1 628-1112 limits assumed): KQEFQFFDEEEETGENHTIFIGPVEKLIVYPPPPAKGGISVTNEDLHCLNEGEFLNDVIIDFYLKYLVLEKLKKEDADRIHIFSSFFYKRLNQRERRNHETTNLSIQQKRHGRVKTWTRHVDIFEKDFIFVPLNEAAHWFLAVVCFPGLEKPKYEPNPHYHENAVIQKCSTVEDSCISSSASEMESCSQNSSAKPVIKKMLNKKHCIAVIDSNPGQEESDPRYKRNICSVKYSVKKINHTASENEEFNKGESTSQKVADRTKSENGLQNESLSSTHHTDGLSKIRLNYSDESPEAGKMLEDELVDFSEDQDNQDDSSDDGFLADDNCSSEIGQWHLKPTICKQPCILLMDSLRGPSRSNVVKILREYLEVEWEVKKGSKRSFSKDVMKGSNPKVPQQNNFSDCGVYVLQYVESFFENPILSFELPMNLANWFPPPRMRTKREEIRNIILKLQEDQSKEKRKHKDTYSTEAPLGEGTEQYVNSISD
AHR activator = activates the human aryl hydrocarbon receptor; AHR-responsive luciferase reporter cells, luminescence; activation, % at 5 µM; 320,000 tested, 2.5% active; AID 2796; in the data active = activation above about 47%;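 note: 0% = vehicle wells and 100% = reference agonist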
EBI2 antag = blocks human EBI2 receptor beta-arrestin signaling; inhibition, % at 5 µM; P32249; 360,000 tested, 0.81% active; EBI2 beta-arrestin recruitment, luminescence, 7a,25-OHC stimulated; in the data active = inhibition above about 38%;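 note: enzyme fragment complementation signal reports receptor beta-arrestin coupling in cells; 0% = agonist plus DMSO wells and 100% = wells without agonist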
SENP7 block = SENP7 protease inhibition; 330,000 tested, 1.5% active; recombinant SENP7, Z-RLRGG-aminoluciferin luminescence, 40 min; Q9BQF6; inhibition, % at 5 µM;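 active = inhibition above about 50% at the single test dose, limit read from the data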;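 note: plate controls were DMSO with enzyme for no effect and no enzyme buffer wells for full effect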
SENP8 block-2 = SENP8 (human) protease inhibition. Q96LD8. recombinant SENP8, Nedd8 substrate fluorescence. inhibition, % at 20 µM. 360,000 tested, 0.64% active; in the data active = inhibition mostly above about 40%, no sharp cut-off; inactive = mostly below about 27%
SENP8 conf = human SENP8 inhibition, confirmed; shares compounds with SENP7 block; inhibition, % at 12.5 µM; 6,200 tested, 40% active; AID 488912; Recombinant SENP8, Z-RLRGG-aminoluciferin luminescence, 60 min;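 active = mean inhibition across replicates above about 50%, limit read from the data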
SENP6 confirm = confirmation of human SENP6 protease inhibitors; shares compounds with SENP7 block; recombinant SENP6, Z-RLRGG-aminoluciferin luminescence; inhibition, % at 12.5 µM; 6,200 tested, 58% active
SENP7 confirm = confirmation of human SENP7 protease inhibitors; shares compounds with SENP7 block; recombinant SENP7, Z-RLRGG-aminoluciferin luminescence, 40 min; inhibition, % at 12.5 µM; 6,200 tested, 69% active; AID 488917
Casp3 SENP sel = caspase-3 inhibition (SENP selectivity assay); shares compounds with SENP7 block; purified caspase-3, Z-DEVD-aminoluciferin luminescence, 60 min; inhibition, % at 12.5 µM; 6,200 tested, 60% active; AID 488918;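 active = mean inhibition above about 50%, limit read from the data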;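 note: plate controls were enzyme with DMSO for no effect and wells without caspase-3 for full effect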
Target sequence (P42574 28-227 limits assumed): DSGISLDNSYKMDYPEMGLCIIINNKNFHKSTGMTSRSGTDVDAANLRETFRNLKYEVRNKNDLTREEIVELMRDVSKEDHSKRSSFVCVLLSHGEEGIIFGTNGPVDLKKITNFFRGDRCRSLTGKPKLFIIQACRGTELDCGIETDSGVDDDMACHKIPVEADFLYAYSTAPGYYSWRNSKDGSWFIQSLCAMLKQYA
Luc interf = luminescence interference (SENP counter-screen); shares compounds with SENP7 block; Pre-incubated SENP8/Z-RLRGG-aminoluciferin, luciferase luminescence interference; 6,200 tested, 39% active; inhibition, % at 12.5 µM;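 active = mean inhibition above about 50% when retested at one dose, limit read from the data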;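 note: plate controls were DMSO wells with completed reaction for no effect and substrate without enzyme for full effect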
Numbers without * were called inactive; i = inactive; x = no result given. Rows were chosen to be rich in hits. Some 5% of all compounds tested hit in one or more screens of this group.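 Rule for the calls, unless noted: active = mean inhibition above about 50% in the one-dose retest (limit read from the data); inactive = the rest.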

SMILES | SENP8 block-1 | SENP6 block | AHR activator | EBI2 antag | SENP7 block | SENP8 block-2 | SENP8 conf | SENP6 confirm | SENP7 confirm | Casp3 SENP sel | Luc interf
O=C(O)c1ccc2cc(-c3ccccc3)[nH]c2c1 | 97* | 95* | -6 | -16 | 100* | -454 | 7 | 101* | 104* | 48 | 50*
CC(C)=CCC1=C(OCC(=O)O)C(=O)c2ccccc2C1=O | 76* | -17 | 17 | -3 | 36 | 72* | 80* | 87* | 65* | 10 | 9
Nc1cccc(-c2nc3ccccc3[nH]2)c1 | 10 | 44 | 22 | -9 | 41 | -277 | x | x | x | x | x
COc1ccc(C)cc1NC(=O)CNC(=O)[C@@H]1Cc2ccccc2CN1 | 0 | 2 | 5 | 0 | 2 | 18 | x | x | x | x | x
Cc1ccc(C(=O)Nc2ncc(Cc3ccccc3)s2)o1 | 51* | 71* | 41 | -16 | 63* | -10 | 6 | 68* | 92* | 62* | 56*
C=CCNC(=O)c1c[nH]c2ccc(S(=O)(=O)N(C)c3ccc(OCC)cc3)cc2c1=O | 4 | 13 | 17 | -11 | 5 | -17 | x | x | x | x | x
COc1cccc(CNC(=O)C2CCC(CNS(=O)(=O)c3cccc4cccnc34)CC2)c1 (configuration not stated) | -1 | -1 | 1 | 4 | -2 | 12 | x | x | x | x | x
Cc1c(C(=O)NC2=NCCS2)oc2ccccc12 | 70* | 86* | 64* | 7 | 86* | 11 | 81* | 83* | 98* | 93* | 87*
CC1=NN(c2ccccc2)C(=O)/C1=C/c1cn(C)c2ccccc12 | -9 | -13 | 23 | 2 | -7 | 28 | x | x | x | x | x
Cc1cccc(N2CCN(C(=O)c3ccc(S(=O)(=O)N(C)c4ccccc4)cc3)CC2)c1C | -1 | -14 | -3 | 26 | 15 | 21 | x | x | x | x | x
Cc1ccc(F)cc1N=Cc1c(O)c2ccccc2oc1=O | -6 | -5 | 0 | -3 | -11 | -85 | x | x | x | x | x
O=C(Nc1ccc(N2CCOCC2)cc1)c1cn2ccccc2n1 | 85* | 96* | -9 | -6 | 93* | 8 | 86* | 86* | 98* | 95* | 15
N#Cc1ccsc1NC(=O)COC(=O)c1ccc2ccccc2c1 | 84* | 91* | 8 | -7 | 86* | 17 | 6 | 67* | 100* | 80* | 20
CCc1ccc(NC(=O)C(CC)c2ccccc2)cc1 (configuration not stated) | -6 | 3 | 2 | 3 | -3 | 21 | x | x | x | x | x
O=C(Nc1nc2ccsc2c(=O)s1)c1ccc(F)cc1Cl | 86* | 89* | -1 | -13 | 98* | -104 | 44 | 52* | 45 | 52* | 4
O=C(CC[C@H]1O[C@@H](n2cnc3c(NC(=O)c4ccccc4)ncnc32)[C@H](O)[C@@H]1O)NCCCN1CCCC1=O | x | x | x | -6 | x | 13 | x | x | x | x | x
CCCOc1ccc(C(=O)Nc2ccc(Cl)cn2)cc1 | 71* | 78* | -12 | 35 | 84* | 7 | 21 | 23 | 50* | 40 | 20
COC(=O)c1ccc(NC(=O)C2CCCN2S(=O)(=O)c2ccc(C)cc2)cc1 (configuration not stated) | -10 | 19 | -1 | -3 | 1 | -4 | x | x | x | x | x
O=C(c1coc2ccccc2c1=O)N1CCN(c2cccc(C(F)(F)F)c2)CC1 | 2 | 12 | -7 | -7 | 17 | 21 | x | x | x | x | x
O=C(N/N=C/c1ccc(OC(=O)c2cccs2)cc1)c1ccccn1 | 13 | 21 | 24 | -30 | 74* | -17 | 8 | 15 | 2 | 7 | 1
COc1cc([N+](=O)[O-])ccc1N=Nc1c(N)[nH]n(-c2ccccc2)c1=O | 17 | 6 | 8 | 4 | 12 | 25 | x | x | x | x | x
Cc1ccc(NC(=O)C2CCN(C(=O)c3ccc(F)cc3)CC2)nc1 | 0 | 2 | 4 | 0 | -4 | 0 | x | x | x | x | x
O=C(Nc1ccc2c(c1)OCO2)Nc1ccc(F)cc1F | 73* | 90* | 24 | -5 | 90* | 5 | 76* | 76* | 98* | 89* | 86*
N/C(=N\OC(=O)c1cccc([N+](=O)[O-])c1)c1ccccn1 | 37 | 50* | 68* | -12 | 61* | 13 | 35 | 46 | 75* | 80* | 50
C/C(=N\Nc1ccc(S(N)(=O)=O)cc1[N+](=O)[O-])c1ccccc1O | -10 | -22 | 1 | -16 | -1 | 39 | x | x | x | x | x
SMILES | SENP8 block-1 | SENP6 block | AHR activator | EBI2 antag | SENP7 block | SENP8 block-2 | SENP8 conf | SENP6 confirm | SENP7 confirm | Casp3 SENP sel | Luc interf
Cc1ccc(C2NC(=S)N3C(c4ccc(C)cc4)NC(=S)N23)cc1 (configuration not stated) | x | x | x | 3 | x | 5 | x | x | x | x | x
CN(C)c1ccc(/C=N/Nc2nc3ccccc3o2)cc1 | 77* | 78* | 2 | -8 | 97* | -291 | 22 | 79* | 97* | 44 | 11
O=C(Nc1ccc(-c2nc3cccnc3s2)cc1)c1ccco1 | 86* | 93* | 37 | 1 | 89* | -385 | 75* | 91* | 99* | 79* | 22
CC(=O)Nc1cnc(NC(=O)c2cccc(F)c2)cc1C | -11 | 4 | 9 | 3 | 7 | 1 | x | x | x | x | x
Cc1cc(C)cc(N2CCCn3c2nc2c3c(=O)n(CC(=O)OCc3ccccc3)c(=O)n2C)c1 | 1 | 9 | 1 | 28 | 55* | -4 | -17 | -9 | -15 | 1 | -9
Cc1ccc(NC2=C(NCCO)C(=O)c3ccccc3C2=O)cc1 | 47 | 70* | 65* | -2 | 36 | -44 | 34 | 56* | 22 | 16 | 2
O=C(Nc1ccccc1)Nc1ncc([N+](=O)[O-])s1 | 97* | 99* | x | -5 | 100* | 36 | 98* | 100* | 102* | 98* | 98*
CC(C)(C)c1ccc(C(=O)Nc2cccnc2)cc1 | 53* | 69* | 19 | 0 | 62* | 9 | 12 | 55* | 86* | 66* | 62*
Nc1[nH]n(-c2ccccc2)c(=O)c1N=Nc1ccccc1[N+](=O)[O-] | 2 | -54 | 3 | -7 | 61* | 11 | 19 | 16 | 9 | 7 | -1
COc1ccc(C=Nc2ccc3[nH]ncc3c2)c(O)c1 | -7 | 62* | 3 | -22 | 18 | -179 | 17 | 4 | 10 | 10 | 6
CCOc1ccc(NC(=O)CSc2nc(=O)n(CCN3CCOCC3)c3c2CCCC3)cc1 | -8 | 3 | 1 | -1 | -5 | 7 | x | x | x | x | x
CCOc1ccc(CCNC(=O)c2ccc(OCc3c(C)noc3C)cc2)cc1OCC | 11 | -2 | -1 | -2 | -1 | 4 | x | x | x | x | x
COc1ccc(-c2ccc(-c3noc(-c4cccc(OC)c4)n3)c(OC)n2)cc1 | 1 | -10 | 0 | -6 | -3 | -299 | x | x | x | x | x
O=C(Nc1ccc(N2CCCC2)cc1)c1cccc(Cl)c1 | 87* | 88* | -2 | -17 | 94* | 30 | 3 | 56* | 51* | 73* | 9
Cn1cnc([N+](=O)[O-])c1S(=O)(=O)Oc1cccc2ccccc12 | x | x | x | 20 | x | -102 | x | x | x | x | x
